# Test results taken from PubChem BioAssay (EPA / NIEHS).
# Calls of active or inactive are those of the source. The calls were made as follows: active = hit-call score of the fitted dose curve at least 0.9, where 1 is the maximum; inactive = score below 0.9.
# Read-out: Ezrin (EZR), EZR (gene 7430)
# Assay: LTEA_HepaRG_EZR: Life Technologies and Expression Analysis (LTEA) Assay for Ezrin (EZR) using HepaRG (AID 2283491)
# Conditions: mRNA level, 48 h; actives raise or lower the signal
# Summary of the method: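 Differentiated human HepaRG cells, 48 h after plating, were exposed in serum-free induction medium for 48 hours to eight half-log concentrations up to 100 uM in 0.5% DMSO. EZR mRNA was measured by TaqMan qRT-PCR, normalized to ACTB, GAPDH and POLR2A, and fitted bidirectionally against DMSO.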
# Sequence of Cytochrome P450 3A7 (Homo sapiens) (P24462 whole entry, looked up): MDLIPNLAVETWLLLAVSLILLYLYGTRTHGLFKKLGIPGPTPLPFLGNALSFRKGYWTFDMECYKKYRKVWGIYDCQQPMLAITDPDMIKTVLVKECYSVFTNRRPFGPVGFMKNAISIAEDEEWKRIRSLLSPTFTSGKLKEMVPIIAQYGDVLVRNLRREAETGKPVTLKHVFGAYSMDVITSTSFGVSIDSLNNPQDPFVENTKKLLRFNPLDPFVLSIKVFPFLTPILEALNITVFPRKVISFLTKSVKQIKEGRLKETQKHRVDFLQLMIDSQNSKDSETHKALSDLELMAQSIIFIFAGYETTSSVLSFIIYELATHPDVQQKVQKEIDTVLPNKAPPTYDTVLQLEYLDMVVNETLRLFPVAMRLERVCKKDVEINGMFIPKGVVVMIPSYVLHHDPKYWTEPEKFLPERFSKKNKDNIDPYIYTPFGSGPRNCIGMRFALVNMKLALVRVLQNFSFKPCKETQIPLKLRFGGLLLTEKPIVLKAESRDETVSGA
SMILES,outcome,AC50
CCOC(=O)CCC(=O)OCC,inactive,
CCc1c(C(=O)NN2CCCCC2)nn(-c2ccc(Cl)cc2Cl)c1-c1ccc(Br)cc1,inactive,
Nc1nc(N)c2nc(CNc3ccc(C(=O)N[C@@H](CCC(=O)O)C(=O)O)cc3)cnc2n1,inactive,
CCCCCCCCCCO,inactive,
CCCCN(CCCC)CCCC,inactive,
Oc1ccc2ccccc2c1N=Nc1ccccc1,inactive,
CCOC(=O)C(C)(C)Oc1ccc(Cl)cc1,inactive,
CCCc1cc(=O)[nH]c(=S)[nH]1,inactive,
CC1(C)CC(N=C=O)CC(C)(CN=C=O)C1 (stereo not given),inactive,
CCOc1ccc2c(c1)C(C)=CC(C)(C)N2,inactive,
Cc1cccc([N+](=O)[O-])c1C,inactive,
O=c1[nH]cc(F)c(=O)[nH]1,inactive,
Cc1cc(=O)[nH]c(=S)[nH]1,inactive,
Nc1ccc(S(=O)(=O)c2ccc(N)cc2)cc1,inactive,
C=CCOC(=O)c1ccccc1C(=O)OCC=C,inactive,
C=CCc1ccc(O)c(OC)c1,inactive,
CCCCCCC(=O)OCC,inactive,
CCNc1cccc(C)c1,inactive,
C[C@]12C=CC(=O)C=C1CC[C@@H]1[C@@H]2C(=O)C[C@@]2(C)[C@H]1CC[C@]2(O)C(=O)CO,inactive,
O=c1c(O)c(-c2ccc(O)c(O)c2)oc2cc(O)cc(O)c12,inactive,
COc1ccc2c(c1)c(CC(=O)O)c(C)n2C(=O)c1ccc(Cl)cc1,inactive,
COc1ccc(S(=O)(=O)N2C(=O)[C@@](c3ccccc3OC)(N3C[C@H](O)C[C@H]3C(=O)N(C)C)c3cc(Cl)ccc32)c(OC)c1,,11.5 µM (active)
CCCCCCCCCCCC(=O)OC,inactive,
Cc1ccc(C(C)C)c(O)c1,inactive,
CCCCCCOCCO,inactive,
O=C(OCCCCCOC(=O)c1ccccc1)c1ccccc1,inactive,
CNCc1cc(F)ccc1Oc1ccc(Cl)c(Cl)c1,inactive,
COC(=O)c1ccc(O)cc1,inactive,
NC(=O)Cn1c(=O)cc(CCN2CCN(c3nccc4sccc34)CC2)c2ccc(F)cc21,inactive,

# Read-out: Cytochrome P450 3A7 (Homo sapiens) (UniProt P24462)
# Assay: LTEA_HepaRG_CYP3A7: Life Technologies and Expression Analysis (LTEA) Assay for CYP3A7 using HepaRG (AID 2283492)
# Conditions: mRNA level, 48 h; actives raise or lower the signal
# Summary of the method: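 qRT-PCR of CYP3A7 in HepaRG lysates after 48 h treatment; concentration-response (8 points, max 100 uM) analysed bidirectionally relative to 0.5% DMSO controls.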
SMILES,outcome,AC50
CCOC(=O)CCC(=O)OCC,inactive,
CCCCN(CCCC)CCCC,inactive,
CCOC(=O)C(C)(C)Oc1ccc(Cl)cc1,inactive,
CCOc1ccc2c(c1)C(C)=CC(C)(C)N2,,1.12 µM (active)
O=c1[nH]cc(F)c(=O)[nH]1,inactive,
Nc1ccc(S(=O)(=O)c2ccc(N)cc2)cc1,inactive,
C=CCOC(=O)c1ccccc1C(=O)OCC=C,inactive,
CCCCCCC(=O)OCC,inactive,
CCNc1cccc(C)c1,inactive,
COc1ccc(S(=O)(=O)N2C(=O)[C@@](c3ccccc3OC)(N3C[C@H](O)C[C@H]3C(=O)N(C)C)c3cc(Cl)ccc32)c(OC)c1,,30.4 µM (active)
CCCCCCCCCCCC(=O)OC,inactive,
